# Screening results from PubChem.
# CSC inhib: cancer stem cell viability inhibitors, primary screen, luminescence; cancer stem cell-like cells viability; hit rate 1.1% among 300,000; inhibition, % at 7.5 µM; in the data active = inhibition above about 75%; tested in HMLE shEcad cells
# KLF5 inh: KLF5 expression inhibitors, primary screen, DLD-1 cells, luminescence; DLD-1 KLF5 promoter-luciferase reporter; inhibition, % at 5 µM; hit rate 0.23% among 290,000;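 active = inhibition above a per-plate limit of that plate's mean compound inhibition plus 3 SD, cut at about 60% in these data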;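 note: 0% = DMSO wells and 100% = LY294002 at 200 µM; higher means less KLF5 promoter-driven luciferase light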
# IEC-6 tox: cytotoxicity in IEC-6 intestinal epithelial cells, primary screen, cytotoxicity control for KLF5 inhibitor project, cell-based, luminescence; IEC-6 cytotoxicity, luminescence viability; inhibition, % at 5 µM; hit rate 0.78% among 290,000; in the data active = inhibition above about 22%;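 note: 0% = plate median of test compound wells and 100% = cytotoxic reference compound wells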
# SKKanGAS inh: S. pyogenes SKKanGAS growth inhibitors in kanamycin, primary screen, streptokinase expression inhibitor project, SKKanGAS strain, BacTiter-Glo luminescence; hit rate 1.3% among 300,000; 6 h; inhibition, % at 7.5 µM; AID 1662, 2009;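 active = mean replicate score, as percent of positive control median, at least 50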;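 note: strain carries kanamycin resistance gene driven by streptokinase promoter and grows in 40 µg/ml kanamycin; loss of luminescence reflects streptokinase promoter inhibition or plain growth inhibition; 0% = median of DMSO wells and 100% = positive control at its reference dose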
# aSyn 5UTR inh: MLPCN primary screen, SNCA 5' untranslated region; alpha-synuclein 5'UTR reporter, inhibitor activity; inhibition, % (tested at 7.5 µM); hit rate 0.82% among 300,000; in the data active = inhibition above about 60%;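 note: H4 neuroglioblastoma cells stably carrying SNCA 5'UTR luciferase fusion; 0% = DMSO wells and 100% = positive control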
# Active calls of the source: *; u = inconclusive; x = no result given. An excerpt weighted towards active compounds, which were near 3% of everything screened.
SMILES,CSC inhib,KLF5 inh,IEC-6 tox,SKKanGAS inh,aSyn 5UTR inh
COc1ccc(-c2nc(=S)c3ccc4ccccc4c3[nH]2)cc1,x,-25,0,-12,-59
COC(=O)c1ccccc1NC(=O)C12CC3CC(C1)CC(n1cnc(Cl)n1)(C3)C2,3,-1,-6,4,-7
O=C(CCc1ccc(Oc2cc([N+](=O)[O-])cc([N+](=O)[O-])c2)cc1)N1CCCCCC1,96*,-11,-5,14,-15
C=C1C[C@H]2[C@@H]3CCc4cc(OC)ccc4[C@H]3CC[C@]12C,19,x,x,76*,-5
Brc1ccc(-c2cn3c(n2)CCc2ccc4cccnc4c2-3)cc1,33,5,4,76*,-10
COc1ccc(-c2csc(NC(=S)NC(=O)/C=C/c3ccco3)n2)cc1OC,79*,-14,14,13,63*
O=S(=O)(C/C(=C/CO)S(=O)(=O)c1ccccc1)c1ccccc1,3,27,96*,3,-71
CC1(C)S[C@@H]2[C@H](NC(=O)C(NC(=O)N3CCNC3=O)c3ccccc3)C(=O)N2[C@H]1C(=O)O (some centres undefined),-8,-3,0,114*,-1
Cn1c(-c2ccccc2)c(C#Cc2ccc(N)cc2)c2ccccc21,48,x,x,x,x
Cc1ccc(-c2cc(N)n[nH]2)cc1,5,-17,-1,12,-73
COc1ccc(C(=O)N/N=C/c2ccc3cccc(OCc4ccccc4)c3n2)cc1,41,-12,3,37,-36
CCOC(=O)Cn1ccc(NC(=O)c2ccc3c(c2)OCO3)n1,-8,-24,-5,-1,22
Nc1ccc(-c2cc(-c3cccc(N)c3)nc(-c3ccccc3)n2)cc1,84*,-9,2,-14,31
Cc1cc[n+](C2=C([O-])c3ccccc3C(=O)/C2=N\S(=O)(=O)c2cccs2)cc1C,-12,-16,-8,19,74*
Cc1cccc(N=N/C(=C\O)C(=O)c2ccc(Br)cc2)c1,-5,-2,-6,53*,-16
CCCOc1ccc(C(=O)N/N=C/c2c[nH]c3ccc(Br)cc23)cc1,51,-25,3,36,6
O=C(Nc1cc(Cl)ccc1-n1cncn1)c1ccc(Br)o1,-2,x,x,-3,31
Cc1cc(C(=O)Nc2ccc(N3CCOCC3)c3nonc23)ccc1[N+](=O)[O-],x,-45,3,5,-28
CCC(=O)N(CCC(Cc1ccccc1)c1ccc2c(c1)OCO2)Cc1ccccc1F (centres undefined),44,-13,4,52*,0
COC(=O)C1(O)CC(C(C)C)=NN1C(=O)c1ccccc1 (centres undefined),x,0,3,2,16
CCOC(=O)N1CCN(S(=O)(=O)c2ccc(C(=O)Nc3nnc(C)o3)cc2)CC1,-9,-4,-13,-4,4
N/C(=N\N=C/c1ccc(Br)cc1)N/N=C\c1ccc(Br)cc1,103*,1,-6,u,-19
CCOc1ccc(OCc2ccc(C(=O)N/N=C(\C)c3ccccn3)cc2)cc1,-8,-118,-2,92*,64*
O=C(Nc1ccc(-c2csc(Nc3ccccc3)n2)cc1)c1cc([N+](=O)[O-])cc(C(F)(F)F)c1,0,x,x,u,9
COc1ccccc1NC(=S)N1CCC(C(=O)c2ccc(F)cc2)CC1,-6,-12,-2,1,-5
SMILES,CSC inhib,KLF5 inh,IEC-6 tox,SKKanGAS inh,aSyn 5UTR inh
C=CCSc1nc(-c2ccccc2)c(C#N)c(=O)[nH]1,1,-9,-3,x,14
COc1ccc(/C=C/C(=O)N2CCN(c3ccccn3)CC2)c(OC)c1OC,-11,-10,-1,-4,6
COc1ccc(CCN2C(=O)NC(NS(=O)(=O)c3ccccc3)(C(F)(F)F)C2=O)cc1OC (centres undefined),-5,-7,-4,2,1
COCCOC(=O)c1c(C)nc(SCC(=O)Nc2ccc(C)cc2)c(C#N)c1-c1ccco1,-15,-14,-3,67*,18
Cc1[nH]c2ccccc2c1/C=N/NC(=O)CCC(=O)NCc1ccccc1,4,6,-4,-1,29
Cc1cc(/C=C2/C(=N)N3C(=NC2=O)SN=C3S(C)(=O)=O)c(C)n1-c1ccc(F)cc1,6,-41,2,64*,-21
COCCn1c(N)c(C(=O)NCC2CCCO2)c2nc3ccccc3nc21 (centres undefined),4,-17,6,17,28
C[C@@]12CCC=C[C@H]1[C@H](c1ccc3ccccc3c1)N(Cc1ccccc1)C2=O,86*,x,x,69*,26
Cc1ccc(NC(=O)C2CCCC2)cc1Cl,x,x,x,6,-20
COc1cc(N)c(Cl)cc1C(=O)OCC(=O)N1CCCCCC1,5,x,x,x,x
Cc1ccc2c(c1)c1c3n2CCCNC3CCC1 (centres undefined),10,-21,0,-13,-1
O=C(OCn1ncc(Cl)c(Cl)c1=O)c1ccc(C(F)(F)F)cc1,x,-9,1,5,-117
Cn1c(=S)[nH]c2sc3c(c2c1=O)CCC(C(C)(C)C)C3 (centres undefined),49,-190,2,79*,-87
O=C1N=c2ccccc2=C1c1c(O)n(-c2cccc(F)c2)[nH]c1=O,83*,-18,4,6,-28
COc1ccccc1NC(=O)c1cc2cc(Br)ccc2cc1O,106*,-17,-3,53*,-3
O=C(Cn1nnc2ccccc21)NNC(=O)c1ccccc1,-9,-16,-2,4,-6
Cc1ccc(C(=O)NC(=S)Nc2ccc(-c3cc4ccccc4oc3=O)cc2)c(C)c1,-13,3,-2,-6,88*
Cc1c(C)c2ccc(OCC(=O)NCCCn3ccnc3)c(C)c2oc1=O,6,11,-10,4,-9
Cc1ccccc1C(=O)Nc1scc(-c2ccc(Br)cc2)c1C(=O)O,27,x,x,86*,6
COc1cccc2c1C(=O)c1c(O)c3c(c(O)c1C2=O)C[C@@](O)(C(=O)CO)C[C@@H]3O[C@H]1C[C@H](N)[C@@H](O)[C@H](C)O1,51,x,x,108*,109*
Cc1ccc(NC(=S)Nc2cccnc2)c(S(=O)(=O)N2CCCCC2)c1,15,-14,-2,4,-3
Cc1ccc(Nc2nc(N)c([N+](=O)[O-])c(N3CCC(C)CC3)n2)cc1C,85*,5,2,22,26
N#Cc1c(-c2ccccc2)nc(SCc2ccc(Cl)cc2)[nH]c1=O,104*,-12,-7,61*,12
CCCn1nnnc1NC(=O)COc1ccc(CC)cc1,13,-29,-1,-12,-26
CC1=C(C(=O)Nc2cccc(F)c2)C(c2ccsc2)C2=C(CC(C)(C)CC2=O)N1 (centres undefined),65,28,67*,-1,19
COc1ccc(CNc2nc3c(c(=O)n(Cc4ccc(Br)cc4)c(=O)n3C)n2C)cc1,-1,-10,1,54*,52
CN1CCN(CCCNC(=O)c2cc3c(-c4ccc(Cl)cc4)nn(C)c3s2)CC1,x,-33,16,-1,-25
CCCCn1c(SCC(=O)N2c3ccccc3CCc3ccccc32)nc2c1c(=O)n(C)c(=O)n2C,7,-12,-8,0,74*
